Laboratory results published in PubChem BioAssay (NCATS).
Where “and” joins values, the source holds several entries; their conditions need not be identical. Equal entries are not always repeated. Inconclusive results are not listed. Calls of active or inactive are those of the source. Calls come from the whole dose curve; as a rule, active = well fitted curve in the direction sought with a large enough effect; inconclusive = small, poorly fitted or top-dose-only effect, or another doubt; inactive = no such curve, though single readings can be large; an effect the other way counts as inactive or inconclusive.

Columns and labels:
[1] = Viability qHTS for spleen associated tyrosine kinase inhibitor (SYKi) naive MV4-11 cells (AID 1963823); conditions: MV4-11 AML viability, CellTiter-Glo luminescence, 72 h; series mostly up to 45 µM; note: nearly all actives have a fitted effect of over 40% in size
Method in brief: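 qHTS, SYK inhibitor-naive MV4-11; 500 cells/well; 72 hr compound exposure, 37 C; CellTiter-Glo added, 10 min RT; luminescence read.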

[2] = Viability qHTS for spleen associated tyrosine kinase inhibitor (SYKi) drug resistant MV4-11 cells (AID 1963824); conditions: SYKi-resistant MV4-11 viability, CellTiter-Glo, 72 h; series mostly up to 45 µM; note: nearly all actives have a fitted effect of over 35% in size
Method in brief: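 CellTiter-Glo luminescence, read 10 min after reagent addition, reports viability after a 72 hr compound exposure. Cells are an MV4-11 line made resistant to SYK inhibition, seeded at 500 per well onto compound-containing plates.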

[3] = Cellular viability qHTS for adrenocortical cancer (ACC) cell line SW-13 (AID 1963989); conditions: SW-13 ACC cells viability, CellTiter-Glo, 48 h; activity (max response): active compounds read low; note: nearly all actives have a fitted effect of over 65% in size;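 for activity (max response): cells grown in serum-free medium with ITS supplement; % is set by controls: 0 for no effect and ±100 for the full control effect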
Method in brief: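 Viability was read as CellTiter-Glo luminescence after 48 h compound treatment (up to 46 uM final) of SW-13 cells grown serum-free; titration curves were fit with a four-parameter logistic model to give IC50 and efficacy.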

[4] = Cellular viability qHTS for adrenocortical cancer (ACC) cell line NCI-H295R (AID 1963990); conditions: CellTiter-Glo ATP luminescence, 48 h; series mostly up to 46.1 µM; note: nearly all actives have a fitted effect of over 60% in size
Method in brief: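 CellTiter-Glo ATP luminescence, read 48 h after compound addition, measured viability of NCI-H295R adrenocortical cells grown serum-free with ITS. Final concentrations spanned up to 46 uM. Data normalized to DMSO and doxorubicin, fitted for IC50 and maximal response.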
Potency is the fitted concentration of half-maximal effect.

NCC(O)c1ccc(O)cc1 (stereo not given)
inactive: Potency [1] | Potency [2] | activity (max response) [3] 9.24% | Potency [4]

ClC1=C(Cl)C2(Cl)C(CBr)CC1(Cl)C2(Cl)Cl (stereo not given)
inactive: Potency [1] | Potency [2] | activity (max response) [3] -7.86% | Potency [4]

O=C(NCCCNc1nc(Nc2ccc(N3CCOCC3)cc2)ncc1C1CC1)C1CCC1
active: Potency [1] 0.118 µM | Potency [2] 0.166 µM
inactive: Potency [4]

c1ccc2c(c1)Sc1ccccc1N2CC1CN2CCC1CC2 (stereo not given)
active: Potency [1] 26.6 µM | Potency [2] 26.6 µM | Potency [4] 16.4 µM

CN1[C@H]2CC(O)C[C@H]1[C@H]1O[C@H]12 (stereo not given in full)
inactive: Potency [1] | Potency [2] | activity (max response) [3] 10.2% | Potency [4]

O=C(NC(=O)c1c(F)cccc1F)Nc1cc(Cl)c(OC(F)(F)C(F)C(F)(F)F)cc1Cl (stereo not given)
active: Potency [1] 11.9 µM | Potency [2] 16.8 µM
inactive: Potency [4]

C=CCN1C[C@H](C)N([C@H](c2ccc(C(=O)N(CC)CC)cc2)c2cccc(OC)c2)C[C@H]1C
inactive: Potency [1] | viability, % of control [2] 93.3% [at 9.25 µM] | Potency [4]

ClCc1cccc(Cl)c1
inactive: Potency [1] | Potency [2] | Potency [4]

Fc1ccc(C(OCCN2CCN(CCCc3ccccc3)CC2)c2ccc(F)cc2)cc1
active: Potency [1] 5.96 µM and 6.61 µM | Potency [2] 6.68 µM and 6.61 µM | Potency [3] 5.8 µM and 14.1 µM | Potency [4] 4.61 µM and 11.2 µM

COc1ccc2c3c1O[C@H]1[C@@H](O)C=C[C@H]4[C@@H](C2)N(C)CC[C@@]341
active: Potency [1] 37.8 µM | Potency [2] 30 µM | Potency [4] 10 µM

CCCCCCCCCCCC[N+](C)(C)CCOc1ccccc1
active: Potency [1] 2.66 µM | Potency [2] 2.66 µM | Potency [3] 5.17 µM | Potency [4] 23.1 µM

CC1NCCOC1c1ccccc1 (stereo not given)
inactive: Potency [1] | Potency [2] | Potency [4]

C[C@]12CC[C@@H]3c4ccc(OC(=O)N(CCCl)CCCl)cc4CC[C@H]3[C@@H]1CC[C@@H]2O
inactive: Potency [1] | Potency [2] | Potency [4]

C=CCN1CC[C@]23CCCC[C@H]2[C@H]1Cc1ccc(O)cc13
inactive: Potency [1] | Potency [2] | activity (max response) [3] -5.85% | Potency [4]

C/C1=C/C[C@@H](/C(C)=C/c2csc(C)n2)OC(=O)C[C@H](O)C(C)(C)C(=O)[C@H](C)[C@@H](O)[C@@H](C)CCC1
active: Potency [1] 0.0332 µM | Potency [2] 0.0332 µM | Potency [4] 0.0224 µM

CO/C=C(/C(=O)OC)c1ccccc1Oc1cc(Oc2ccccc2C#N)ncn1
active: Potency [1] 13.7 µM | Potency [2] 8.63 µM | Potency [4] 7.94 µM

C[C@@H](C1CC[C@@]2(O)C3=CC(=O)[C@@H]4C[C@@H](O)[C@@H](O)C[C@]4(C)[C@H]3CC[C@]12C)[C@H](O)CCC(C)(C)O (stereo not given in full)
inactive: Potency [1] | Potency [2] | activity (max response) [3] -1.09% | Potency [4]

C=CCN1CC[C@]23c4c5ccc(O)c4O[C@H]2C(=O)CC[C@@]3(O)[C@H]1C5
inactive: Potency [1] | Potency [2] | activity (max response) [3] -2.59% | Potency [4]

C[N+]1(CCF)[C@@H]2CC[C@H]1CC(OC(=O)C(O)(c1ccccc1)c1ccccc1)C2 (stereo not given in full)
inactive: Potency [1] | Potency [2] | activity (max response) [3] 9.46% | Potency [4]

Clc1cccc(N2CCNCC2)c1
inactive: Potency [1] | Potency [2] | activity (max response) [3] 2.07% | Potency [4]

Cc1[nH]ncc1-c1cc2nc([C@@H]3CC4CCN3CC4)[nH]c(=O)c2s1
active: Potency [1] 3.32 µM | Potency [2] 4.17 µM | Potency [3] 28.2 µM | Potency [4] 28.2 µM

C[C@H](N)C(=O)c1ccccc1
inactive: Potency [1] | Potency [2] | Potency [4]

Cc1cccc(C)c1NC1=NCCCS1
inactive: Potency [1] | Potency [2] | activity (max response) [3] -0.0852% | Potency [4]

COP(=S)(OC)Oc1ccc(Sc2ccc(OP(=S)(OC)OC)cc2)cc1
inactive: Potency [1] | Potency [2] | activity (max response) [3] 9.16% | Potency [4]

O=C1OC(c2ccc(O)c(S(=O)(=O)O)c2)(c2ccc(O)c(S(=O)(=O)O)c2)c2c(Br)c(Br)c(Br)c(Br)c21
inactive: Potency [1] | Potency [2] | activity (max response) [3] 4.14% | Potency [4]

COC(C)(C)CCCC(C)C/C=C/C(C)=C/C(=O)OC(C)C (stereo not given)
inactive: Potency [1] | Potency [2] | activity (max response) [3] 12.4% | Potency [4]

CO[C@H]1CCC(O[C@H]2C[C@H]([C@]3(C)CC[C@]4(C[C@H](O)[C@@H](C)[C@@H]([C@@H](C)/C=C(\C)C(=O)[C@H](C)C[C@H](C)C(=O)O)O4)O3)O[C@]3(O[C@@H]([C@H]4O[C@@](O)(CO)[C@H](C)C[C@@H]4C)C[C@@H]3C)[C@@H]2C)O[C@@H]1C (stereo not given in full)
active: Potency [1] 0.166 µM | Potency [2] 0.209 µM | Potency [4] 1.12 µM

CC1(C)CC(O)CC(C)(C)N1O
inactive: Potency [1] | Potency [2] | activity (max response) [3] -2.2% | Potency [4]

C[C@@]12OC(=O)[C@]1([C@@H](O)[C@@H]1C=CCCC1)NC(=O)[C@@H]2CCCl
active: Potency [1] 0.0209 µM | Potency [2] 0.0235 µM | Potency [3] 0.501 µM | Potency [4] 0.398 µM

CN(C)c1cc2c(cc1Sc1nc3c(N)nccc3n1CCNCC(C)(C)C)OCO2
active: Potency [1] 0.186 µM | Potency [2] 184 nM and 235 nM | Potency [3] 1.41 µM | Potency [4] 2.24 µM

COc1ccc2c(c1OC)C(=O)O[C@H]2[C@@H]1c2cc3c(cc2CCN1C)OCO3
inactive: Potency [1] | Potency [2] | activity (max response) [3] 8.92% | Potency [4]

Cc1ncc(CNC(=O)N(CCCl)N=O)c(N)n1
inactive: Potency [1] | Potency [2] | Potency [4]

CCCCCCCCCC(=O)O[C@H]1CC[C@H]2[C@@H]3CCC4=CC(=O)CC[C@@H]4[C@H]3CC[C@]12C
inactive: Potency [1] | Potency [2] | activity (max response) [3] 6.32% | Potency [4]

O=C(CCCN1CCC2(CC1)C(=O)NCN2c1ccccc1)c1ccc(F)cc1
inactive: Potency [1] | Potency [2] | activity (max response) [3] -12.3% | Potency [4]

Clc1ccc(CCC(Cn2ccnc2)Sc2c(Cl)cccc2Cl)cc1 (stereo not given)
active: Potency [1] 18.6 µM | Potency [2] 11.9 µM and 18.6 µM | Potency [4] 20.6 µM and 35.5 µM

CCO[C@H]1O[C@@H]2OC3(C)CC[C@H]4[C@H](C)CC[C@@H]([C@H]1C)[C@@]24OO3
inactive: Potency [4]
active: Potency [1] 4.22 µM | Potency [2] 2.99 µM

C=CCC1(C(C)CC)C(=O)NC(=O)NC1=O (stereo not given)
inactive: Potency [1] | Potency [2] | activity (max response) [3] 0.393% | Potency [4]

COc1ccc(Cc2nccc3cc(OC)c(OC)cc23)cc1OC
active: Potency [1] 6.68 µM and 2.35 µM | Potency [2] 7.5 µM and 2.95 µM
inactive: Potency [4]

CC(C)[C@]12O[C@H]1[C@@H]1O[C@]13[C@]1(O[C@H]1C[C@H]1C4=C(CC[C@@]13C)C(=O)OC4)[C@@H]2O
active: Potency [1] 0.0166 µM | Potency [2] 9.2 nM and 16.6 nM | Potency [3] 0.251 µM | Potency [4] 0.316 µM

CC(C)(O)/C=C\C(=O)[C@](C)(O)[C@H]1[C@H](O)C[C@]2(C)[C@@H]3CC=C4[C@@H](C=C(O)C(=O)C4(C)C)[C@]3(C)C(=O)C[C@@]12C
active: Potency [1] 0.059 µM | Potency [2] 0.0468 µM | Potency [3] 0.562 µM | Potency [4] 1.26 µM

CCC(=O)OC1(c2ccccc2)CCN(C)CC1
inactive: Potency [1] | Potency [2] | activity (max response) [3] -11.5% | Potency [4]

OCCCBr
inactive: Potency [1] | activity (max response) [3] 0.205% | Potency [4]

CN1C2CCC(C)(C)C1CC(OC(=O)C(O)(c1cccs1)c1cccs1)C2 (stereo not given)
inactive: Potency [1] | activity (max response) [3] -3.56% | Potency [4]

Cc1nnc2n1-c1sc(CCc3ccc(CC(C)C)cc3)cc1C(c1ccccc1Cl)=NC2C (stereo not given)
active: Potency [1] 5.8 µM | Potency [2] 4.11 µM | Potency [4] 8.2 µM

CN1CCC(O)(c2ccc(F)cc2)C(C(=O)c2ccc(F)cc2)C1 (stereo not given)
inactive: Potency [1] | activity (max response) [3] 0.424% | Potency [4]

CC(C)=CC1C(C(=O)OCc2cccc(Oc3ccccc3)c2)C1(C)C (stereo not given)
inactive: Potency [1] | activity (max response) [3] 3.55% | Potency [4]

CC(C)NCC(O)c1ccc([N+](=O)[O-])cc1 (stereo not given)
inactive: Potency [1] | activity (max response) [3] -6.95%
